Only some compounds are listed: those with a hit (about 9% of all), similar ones and a draw of the others.
PLK1 PBD inh = qHTS for Inhibitors of PLK1-PDB (polo-like kinase 1 - polo-box domain): Primary Screen; Serine/threonine-protein kinase PLK1 (Homo sapiens), P53350; Potency, µM, without a hit: max response, negative = inhibition, usual class: inhibitors; Plk1 PBD binding of FITC phosphopeptide, fluorescence polarization; actives 2.8% (n = 360,000); note: series mostly up to about 57 µM; % is set by controls: 0 for no effect and ±100 for the full control effect; nearly all actives have a fitted effect of over 65% in size
12-LOX inh = Primary qHTS assay for inhibitors of human arachidonate 12S-lipoxygenase (ALOX12): Round 2; Polyunsaturated fatty acid lipoxygenase ALOX12 (Homo sapiens), P18054; purified 12hLO, xylenol orange hydroperoxide absorbance; Potency, µM (doses to about 108 µM), without a hit: top-dose activity change, negative = inhibition, hits mostly inhibitors; actives 1.1% (n = 580,000); AID 1671190, 2021; note: % is set by controls: 0 for no effect and ±100 for the full control effect
Target sequence (P18054 whole entry, looked up): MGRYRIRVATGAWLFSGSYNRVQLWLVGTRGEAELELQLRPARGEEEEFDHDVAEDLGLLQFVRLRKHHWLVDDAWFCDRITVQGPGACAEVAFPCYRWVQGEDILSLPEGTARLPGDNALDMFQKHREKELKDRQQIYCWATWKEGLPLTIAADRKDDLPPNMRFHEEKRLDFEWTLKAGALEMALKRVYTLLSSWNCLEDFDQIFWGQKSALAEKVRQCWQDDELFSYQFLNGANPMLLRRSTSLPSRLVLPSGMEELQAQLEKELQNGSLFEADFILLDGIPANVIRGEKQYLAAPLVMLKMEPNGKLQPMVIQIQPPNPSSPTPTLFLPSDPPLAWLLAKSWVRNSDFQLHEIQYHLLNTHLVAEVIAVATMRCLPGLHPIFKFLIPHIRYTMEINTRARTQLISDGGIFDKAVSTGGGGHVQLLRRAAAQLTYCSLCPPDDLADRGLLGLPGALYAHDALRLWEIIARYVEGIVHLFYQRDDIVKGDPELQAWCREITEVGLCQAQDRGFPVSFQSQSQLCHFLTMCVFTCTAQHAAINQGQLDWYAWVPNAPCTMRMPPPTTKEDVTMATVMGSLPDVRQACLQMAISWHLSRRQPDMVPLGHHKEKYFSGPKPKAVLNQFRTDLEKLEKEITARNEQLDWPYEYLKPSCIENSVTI
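Purified human 12hLO at 150 nM in 25 mM Hepes, 0.01% Triton X-100, pH 7.0, preincubated 15 min at room temperature with compound. Reaction started with 40 uM arachidonic acid, 30 min at room temperature. Hydroperoxide measured by Fe-xylenol orange, 573/405 nm absorbance ratio.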
HP1b binding inh = HTS for Inhibitors of HP1-beta Chromodomain Interactions with Methylated Histone Tails; Chromobox protein homolog 1 (Homo sapiens), P83916; AlphaScreen HP1-beta / biotin-H3K9me3 peptide binding; Potency, µM (highest dose often 114 µM), for inactives: at the top dose activity change, negative = inhibition, actives largely listed as inhibitors; actives 0.56% (n = 390,000); AID 540317, 2011; note: nearly all actives have a fitted effect of over 70% in size
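Compound inhibition of the preformed complex between 50 nM HP1-beta and 50 nM biotinylated H3K9me3 peptide was read by AlphaScreen. Buffer was PBS pH 7.4 with 0.01% Tween-20. Incubations ran 30 min at room temperature, with 10 ug/mL donor/acceptor beads.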
BAZ2B inh = qHTS Assay for Inhibitors of BAZ2B; AID 504333, 2011; Potency, µM (series often up to 114 µM), for inactives: at the top dose activity change, negative = inhibition, usual class: inhibitors; Bromodomain adjacent to zinc finger domain protein 2B (Homo sapiens), Q9UIF8; AlphaScreen BAZ2B-H3K14Ac peptide displacement; actives 4.4% (n = 360,000); note: % is set by controls: 0 for no effect and ±100 for the full control effect; nearly all actives have a fitted effect of over 60% in size
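BAZ2B (50 nM) with biotin-H3(5-23)K14Ac peptide (50 nM) in PBS pH 7.4, 0.01% Tween-20, preformed 30 min, then compound 30 min at room temperature; top concentration 110uM. AlphaScreen streptavidin donor/nickel chelate acceptor beads (10 ug/mL final), 20 min dark, signal read.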
G9a block = qHTS Assay for Inhibitors of Histone Lysine Methyltransferase G9a; Histone-lysine N-methyltransferase EHMT2 (Homo sapiens), Q96KQ7; G9a H3K9 monomethylation, AlphaScreen, 2 h; Potency, µM (highest dose often 102 µM), without a hit: at the highest dose activity, negative = inhibition, most hits filed as inhibitors; actives 8.8% (n = 350,000); note: % is set by controls: 0 for no effect and ±100 for the full control effect; nearly all actives have a fitted effect of over 75% in size
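Compounds were preincubated with 20 nM G9a for 15 min, after which biotinylated H3K9 peptide (500 nM) and SAM (20 uM) started a 2 h room-temperature reaction. Monomethylated product was quantified by antibody-based AlphaScreen chemiluminescence.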
JMJD2A Tudor inh = qHTS Assay for Inhibitors of JMJD2A-Tudor Domain | Lysine-specific demethylase 4A (Homo sapiens), O75164 | AlphaScreen JMJD2A-Tudor / H3K4me3 peptide binding | Potency, µM (highest dose often 114 µM), for the others: top-dose activity change, negative = inhibition, actives largely listed as inhibitors | actives 4.4% (n = 390,000); note: % is set by controls: 0 for no effect and ±100 for the full control effect; nearly all actives have a fitted effect of over 50% in size
Starred values were filed as active, the others as inactive; [ ] = remark or other dose. Calls come from the whole dose curve; as a rule, active = well fitted curve in the direction sought with a large enough effect; inconclusive = small, poorly fitted or top-dose-only effect, or another doubt; inactive = no such curve, though single readings can be large; an effect the other way counts as inactive or inconclusive. Potency is the fitted concentration of half-maximal effect.

Results for O=C1NC(=S)SC1=Cc1ccccc1Cl ?
PLK1 PBD inh: 21.2µM*; 12-LOX inh: inconclusive; HP1b binding inh: inconclusive; JMJD2A Tudor inh: inconclusive

What do the screens show for `CN(C)c1ccc(CNc2nc3ccccc3n2C)cc1`?
PLK1 PBD inh: -3.5%; 12-LOX inh: -24.3%

What do the screens show for `CCOC(=O)C1=C(C)OC(N)=C(C#N)C1c1cc2ccccc2nc1N1CCCCC1` (configuration not stated)?
PLK1 PBD inh: inconclusive; HP1b binding inh: 66.0%; BAZ2B inh: -2.5%; G9a block: 11.2µM*; JMJD2A Tudor inh: 1.6%

How did C=CCNc1nc(C(=O)OCC(=O)NCc2cccc(Cl)c2)cs1 do in these assays?
PLK1 PBD inh: -2.0%; 12-LOX inh: inconclusive; HP1b binding inh: 23.2%; BAZ2B inh: 5.0%; G9a block: -6.2%[12.7 µM]; JMJD2A Tudor inh: -8.8%

How did COc1ccccc1N(CC(=O)NC(C)(C)C)S(=O)(=O)c1cccs1 do in these assays?
PLK1 PBD inh: 26.7µM*; 12-LOX inh: -15.1%; HP1b binding inh: -3.8%; BAZ2B inh: 0.7%; G9a block: -13.4%; JMJD2A Tudor inh: 56.2µM*

Results for COc1ccc(-c2csc(NC(=O)CSCc3c(C)noc3C)n2)cc1OC ?
PLK1 PBD inh: 0.2%; 12-LOX inh: 3.3%; HP1b binding inh: -1.6%; BAZ2B inh: inconclusive; JMJD2A Tudor inh: -28.3%

How did COc1cccc(CN2CCN(Cc3cc(OC)c(OC)cc3[N+](=O)[O-])CC2)c1 do in these assays?
PLK1 PBD inh: -10.6%; HP1b binding inh: -52.4%; BAZ2B inh: inconclusive; G9a block: 7.94µM*; JMJD2A Tudor inh: 0.794µM*

How did COc1ccccc1CNC(=O)CSC1=NCCS1 do in these assays?
PLK1 PBD inh: inconclusive; 12-LOX inh: 0.5%; HP1b binding inh: 27.0%; BAZ2B inh: 1.2%; G9a block: inconclusive; JMJD2A Tudor inh: 1.4%

What do the screens show for `O=C(NNS(=O)(=O)c1ccccc1[N+](=O)[O-])c1cccc(Br)c1`?
PLK1 PBD inh: -20.8%; 12-LOX inh: inconclusive; HP1b binding inh: 21.1%; BAZ2B inh: -19.6%; G9a block: -5.2%; JMJD2A Tudor inh: 11.2µM*

Results for CC1(C)Cc2cc(CNC(=O)c3cccc(C4CCNC4)c3)ccc2O1 (configuration not stated) ?
12-LOX inh: 69.8%

Results for CCOC(=O)c1[nH]c(C)c(C(=O)OCC(=O)NC(=O)NC(C)(C)C)c1C ?
PLK1 PBD inh: -2.4%; 12-LOX inh: 1.1%; HP1b binding inh: 15.9%; BAZ2B inh: 1.0%; G9a block: 8.3%[12.7 µM]; JMJD2A Tudor inh: -17.3%

How did COc1ccc(CNc2ncc(-c3ccccc3)n2C)c(OC)c1OC do in these assays?
PLK1 PBD inh: 5.2%; 12-LOX inh: 2µM*; HP1b binding inh: inconclusive; BAZ2B inh: 50.1µM*; G9a block: 7.08µM*; JMJD2A Tudor inh: 20µM*

What do the screens show for `CC1(C)C(=O)Nc2ccccc2N1C(=O)COC(=O)c1ccc(NC(N)=O)cc1`?
PLK1 PBD inh: -5.1%; HP1b binding inh: 8.7%; BAZ2B inh: -9.6%; G9a block: 35.5µM*; JMJD2A Tudor inh: -19.7%

How did N=P(N1CCOCC1)(N1CCOCC1)C12CC3CC(CC(C3)C1)C2 do in these assays?
PLK1 PBD inh: -0.6%; 12-LOX inh: inconclusive; HP1b binding inh: 32.0%; G9a block: -2.6%[59 µM]; JMJD2A Tudor inh: -5.2%

What do the screens show for `Cc1cc2c(c(=O)n1CCN(C)C)C(c1ccncc1)C(C#N)=C(N)O2` (configuration not stated)?
PLK1 PBD inh: -8.9%; 12-LOX inh: -8.4%; HP1b binding inh: 1.6%; BAZ2B inh: 0.5%; G9a block: 3.2%[12.7 µM]; JMJD2A Tudor inh: -4.4%

What do the screens show for `NC(=O)c1ccc(NC(=O)CCN2C(=O)c3ccccc3C2=O)cc1`?
PLK1 PBD inh: -4.2%; 12-LOX inh: -24.5%; HP1b binding inh: 15.4%; BAZ2B inh: -0.5%; G9a block: 11.3%; JMJD2A Tudor inh: -4.5%

What do the screens show for `COc1ccc2c(c1)CCCN2C(=O)c1cc2cc(Cl)ccc2nc1C`?
12-LOX inh: 44.7µM*

Results for C(=N\Nc1nc2ccccc2[nH]1)/c1ccccn1 ?
PLK1 PBD inh: -2.0%; 12-LOX inh: 1.5%; HP1b binding inh: 26.8%; BAZ2B inh: 25.1µM*; G9a block: 60.0%[59 µM]; JMJD2A Tudor inh: inconclusive

How did COc1ccccc1CNC(=O)COC(=O)c1cccc(S(=O)(=O)N2CCCC2)c1 do in these assays?
PLK1 PBD inh: -1.9%; 12-LOX inh: 0.0%; HP1b binding inh: 31.3%; BAZ2B inh: -2.2%; G9a block: 32.7%; JMJD2A Tudor inh: 22.8%

What do the screens show for `O=C(O)C(c1ccccc1)N1C(=O)c2ccccc2C1=O` (configuration not stated)?
PLK1 PBD inh: -13.0%; 12-LOX inh: 13.2%; HP1b binding inh: 41.2%; BAZ2B inh: -21.3%; G9a block: -29.4%; JMJD2A Tudor inh: -1.7%

Results for CCc1cc(C(=O)Nc2nc(-c3ccccn3)cs2)sc1C ?
PLK1 PBD inh: inconclusive; 12-LOX inh: 134.0%; HP1b binding inh: 27.6%; BAZ2B inh: 70.8µM*; G9a block: -7.5%[12.7 µM]; JMJD2A Tudor inh: inconclusive

Results for CCN(C(=O)c1cccs1)c1cccc(C)c1 ?
12-LOX inh: 1.7%

What do the screens show for `Cc1cc(C(=O)N2CCCC(N3CCN(c4cccc(C(F)(F)F)c4)CC3)C2)no1` (configuration not stated)?
PLK1 PBD inh: 6.9%; 12-LOX inh: 0.0%; HP1b binding inh: 16.6%; BAZ2B inh: -23.0%; G9a block: 17.3%; JMJD2A Tudor inh: -6.2%

What do the screens show for `CCN1CCN(c2ccc(S(=O)(=O)N3CCCCC3)cc2NC(=O)c2ccc([N+](=O)[O-])s2)CC1`?
PLK1 PBD inh: -9.5%; 12-LOX inh: inconclusive; HP1b binding inh: inconclusive; BAZ2B inh: -7.2%; G9a block: 10µM*; JMJD2A Tudor inh: inconclusive

How did CC(C)C(=O)N(Cc1ccc2c(c1)OCO2)Cc1ccccn1 do in these assays?
PLK1 PBD inh: -7.8%; 12-LOX inh: 0.0%; HP1b binding inh: 1.9%; BAZ2B inh: inconclusive; G9a block: 39.8µM*; JMJD2A Tudor inh: 56.2µM*
